# Assay outcomes (PubChem BioAssay)
# Only some compounds are listed: those with a hit (about 7% of all), similar ones and a draw of the others.
# ATXN2 expr inh – inhibitors of ATXN2 expression; 0.72% of 360,000 active; AID 1745845; Potency, µM (titrated, usually from 57 µM), inactives show at the highest dose activity change, negative = inhibition, usual class: inhibitors; HEK-293 ATXN2-luciferase reporter, luminescence, 24 h; also: potency is read from the fitted curve at half-maximal effect; % is scaled to controls: 0 for no effect and ±100 for the full control effect; nearly all actives have a fitted effect of over 55% in size
#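 qHTS (up to 57 uM final) was run with 24 h compound exposure of reporter cells at 37 °C. Each well was multiplexed: SteadyGlo luminescence measured ATXN2-luciferase expression after a fluorogenic Gly-Phe-AFC viability readout (25 uM final).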
# D3 ag – activates the human D3 dopamine receptor; P35462; D3R DiscoveRx beta-arrestin cells, luminescence, 90 min; max activation, %; 0.58% of 410,000 active; in the data active = max activation above about 30%; also: 0% is about no effect
# Target sequence (P35462 whole entry, looked up): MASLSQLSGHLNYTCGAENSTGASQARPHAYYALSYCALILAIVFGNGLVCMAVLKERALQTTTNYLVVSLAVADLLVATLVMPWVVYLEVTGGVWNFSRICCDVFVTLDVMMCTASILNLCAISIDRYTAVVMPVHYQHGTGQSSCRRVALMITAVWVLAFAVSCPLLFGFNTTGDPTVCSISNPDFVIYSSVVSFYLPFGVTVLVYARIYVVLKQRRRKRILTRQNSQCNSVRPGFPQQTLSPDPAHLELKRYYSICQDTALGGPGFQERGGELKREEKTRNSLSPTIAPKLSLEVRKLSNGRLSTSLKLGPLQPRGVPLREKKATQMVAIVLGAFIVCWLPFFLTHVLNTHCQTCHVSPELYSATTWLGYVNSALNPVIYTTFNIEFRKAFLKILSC
#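 Agonist mode: compounds and dopamine controls were applied to plated cells for 90 min at 37 degrees C after an overnight attachment at 1500 cells/well. Luminescent read-out followed 30 - 60 minutes at room temperature with DiscoveRx detection reagent.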
# S2 tox – viability counter-screen for ATXN expression inhibitors; S2 cells (HEK-293 line with an ATXN2-luciferase reporter) viability, CellTiter-Fluor protease fluorescence, 24 h; Potency, µM (series often up to 56.7 µM), most hits filed as cytotoxic; 0.49% of 400,000 active; AID 651635; also: potency is read from the fitted curve at half-maximal effect; nearly all actives have a fitted effect of over 40% in size
# DRD3 antagonist – blocks the human D3 dopamine receptor. AID 652054. P35462. D3R cells, DiscoveRx beta-arrestin luminescence, antagonist mode; active compounds read low. 2.5% of 360,000 active. max response, negative = inhibition, %; in the data active = max response below about -50%; inconclusive = no clear call, values can overlap the other calls; also: % is scaled to controls: 0 for no effect and ±100 for the full control effect
#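 Cells expressing the human receptor were seeded at 1500 cells/well, incubated overnight at 37 degrees C in 5% CO2, then exposed to library compounds with dopamine controls for 90 minutes at 37 degrees C before luminescent detection.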
# a7 integrin act – activates integrin-mediated alleviation for muscular dystrophy. alpha7betagal myoblasts, beta-gal FDG fluorescence, 48 h. 0.064% of 350,000 active. Potency, µM (highest dose often 38.3 µM), for inactives: at the highest dose activation, usual class: activators;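 also: potency is read from the fitted curve at half-maximal effect; 100% = response of the positive control SU9516; nearly all actives have a fitted effect of over 60% in size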
#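 alpha7betagal+/- myoblasts (passage 13, 250/well) treated 48 h at 37C with compounds at 1:260 dilution of DMSO stock. Lysed, then beta-galactosidase activity read as FDG fluorescence (ex 480/em 540) after 30 min, with pre-read for autofluorescence.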
# IL1B secr inh – inhibitors of inflammasome signaling (IL-1 beta secretion); THP-1 LPS/ATP IL-1B secretion, AlphaLISA, 16 h; active compounds read low; activity change, % at 57.5 µM; 4.7% of 360,000 active; AID 743279; in the data active = activity change below about -50%; inconclusive = mostly about -30% to -49%; also: % is scaled to controls: 0 for no effect and ±100 for the full control effect
#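 THP-1 cells pretreated 1 hr with compounds (up to 57.5 uM final), then stimulated with LPS (250 ng/mL final) plus ATP (1.25 mM final); secreted IL-1B measured by AlphaLISA after 16 hr, decreased signal indicating inhibition.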
# * = called active by the depositor; i = inactive; ? = inconclusive; · = no result given; [ ] = dose if it differs, or a comment. Unless noted, calls follow the shape of the dose curve; as a rule, active = well fitted curve in the direction sought with a large enough effect; inconclusive = small, poorly fitted or top-dose-only effect, or another doubt; inactive = no such curve, though single readings can be large; an effect the other way counts as inactive or inconclusive.
SMILES,ATXN2 expr inh,D3 ag,S2 tox,DRD3 antagonist,a7 integrin act,IL1B secr inh
O=C(Nc1ccc(O)cc1)c1ccccc1OCc1ccccc1,7%,3,i,15,-19%,-71*
O=C(CCN1CCCC1Cc1ccccc1)c1ccc2c(c1)OCCO2 (stereo not given),?,7,·,-15,-13%,-101*
S=C1Nc2ccccc2Sc2ccc(Cl)cc21,-13%,9,?,19,1%,10
CN1CCN(CC(=O)Nc2cc(S(=O)(=O)N3CCOCC3)ccc2Cl)CC1,7%,-1,i,16,22%,-1
Cc1cc(N/N=C/c2ccc(O)c(C)c2O)nc(-c2ccccc2O)n1,?,21,16µM*,64,-63%,-98*
Nc1cc2c(cc1Br)-c1ccccc1C2=NO,5%,6,i,1,9%,-105*
CN1CCN(c2ncnc3c2ncn3[C@H]2CN(Cc3ccccc3)C[C@@H](CO)O2)CC1,8%,7,i,3,·,-8
CC(CCC(C)C(C)(C)C)[C@@H]1CC[C@H]2C3C[C@H](OS(O)(=S)=S)[C@H]4C[C@H](OS(O)(=S)=S)[C@@H](OS(O)(=S)=S)C[C@]4(C)[C@H]3CC[C@]12C (stereo not given in full) (tested in a mixture with another compound),?,-10,18µM*,-83*,-24%,-76*
O=C(Nc1ccc(N2CCCCC2)c(S(=O)(=O)Nc2ccccc2Cl)c1)c1cccnc1,0%,-18,i,-4,7%,?
CC1=C(C(=O)Nc2cccc(C(=O)N3CCN(c4cccc(C(F)(F)F)c4)CC3)c2)SCCO1,-38%,-5,i,14,-17%,-61*
COc1ccc(N2CCN(C(=O)Cn3nnc(-c4cccs4)n3)CC2)cc1,-4%,14,i,-103*,-5%,15
COc1cccc(N2CCN(S(=O)(=O)c3ccc(-c4cnc(C5CC5)o4)cc3)CC2)c1,-10%,0,i,-23,10%,23
COc1ccc2c(c1)CCc1c-2n[nH]c1C(=O)NCCC(C)C,-18%,-4,i,-16,6%,-60*
Brc1ccccc1OCCCN1CCOCC1,53%,-66,i,-51*,-11%,-9
Cc1cccc(C(=O)N2CCC(=O)N([C@H](COCc3cccc(C(F)(F)F)c3)Cc3ccccc3)CC2)c1,?,3,32µM*,14,·,-1
Cc1cccc(C)c1OCC(O)CNC(C)(C)C (stereo not given),-3%,0,i,-51*,-1%,-8
CN(C)CCCN(C(=O)c1ccc(C(=O)c2ccccc2)cc1)c1nc2ccc(F)cc2s1,·,-3,?,?,-57%,-27
N#Cc1ccccc1N=Cc1ccc(Br)cc1,2%,4,i,11,-14%,6
CN(C)CCNC(=O)c1cccc(-c2cnc3c(NC=O)cc(-c4ccc(C(=O)N5CCOCC5)cc4)cn23)c1,6%,3,?,18,·,-5
COC1C(OC(=O)/C=C/C=C/C=C/C=C/C(=O)O)CCC2(CO2)C1C1(C)OC1CC=C(C)C (stereo not drawn) (tested in a mixture with another compound),12%,1,i,5,-19%,0
COc1cc(CCN=Cc2cc(Cl)cc(Cl)c2O)c([N+](=O)[O-])cc1OC,6%,-22,·,-50*,·,27
Cc1[nH]c2ccccc2c1/C=C/C(=O)c1ccccc1,40%,-20,i,?,-1%,-12
COC(=O)c1ccc(CNC(=O)CN(CCC(C)C)S(=O)(=O)c2ccc3c(c2)OCCO3)cc1,-9%,-9,i,40,4%,17
CN(Cc1ccccc1)C(=O)c1[nH]cnc1C(=O)NCc1ccc(CNC(=O)OC(C)(C)C)cc1,-13%,70*,?,78,-12%,9
COc1ccc(-c2noc(CCC(=O)N3CCN(c4ccccc4C(F)(F)F)CC3)n2)cc1,?,31*,?,117,-21%,9
SMILES,ATXN2 expr inh,D3 ag,S2 tox,DRD3 antagonist,a7 integrin act,IL1B secr inh
CCC1Oc2ccc(C)cc2N(CC(=O)NCCCN2CCN(Cc3ccccc3)CC2)C1=O (stereo not given),-11%,-30,i,-75*,-20%,-21
CCOC(=O)C1(CCOc2ccccc2)CCN(Cc2cc(OC)c3c(c2)OCO3)CC1,?,-6,i,-10,-58%,-61*
CC(=O)N1CN(C2CCCC2)Cc2c1sc1c2CCCC1,-3%,-42,i,-25,3%,-8
O=C(C#Cc1ccccc1)c1ccc([N+](=O)[O-])cc1,?,-18,·,-72*,-27%,-97*
COc1cc(C2Nc3ccccc3NC3=C2C(=O)CC(C)(C)C3)cc(OC)c1OC(C)=O (stereo not given),-1%,1,i,5,12%,-2
CC1CCC(NC(=O)CCC(=O)N2CC(C)Oc3ccccc32)CC1 (stereo not given),26%,-16,i,-92*,0%,-13
Cc1ccccc1/C=C/C(=O)c1ccc([N+](=O)[O-])o1,13µM*,-18,13µM*,-58*,-42%,0
Cc1ccc(NC(=S)NCC(O)c2ccccc2)c(C)c1 (stereo not given),12%,4,i,10,26%,4
O=C(NCCCn1ccnc1)c1nn2c(C(F)(F)F)cc(-c3ccc(Br)cc3)nc2c1Cl,?,-4,?,-19,-19%,-52*
CCCOc1ccc(OCCNC2CCCC2)cc1,13%,-10,i,-10,6%,-5
CC1(C(=O)NC2CCCCC2)CCC(=O)N1Cc1ccc2c(c1)OCO2 (stereo not given),16%,0,i,-3,3%,-3
Nc1ccc2c(c1)[nH]c(=O)c1ccccc12,1%,-13,i,4,-16%,-75*
O=C(C1=C[C@H](c2ccccc2)C[C@H](OCc2ccc(CO)cc2)O1)N1CCN(Cc2ccccc2)CC1,?,-35,i,-50*,-40%,-60*
CC(=O)OC1(C(C)=O)CCC2C3CC(C(F)(F)F)C4=CC(=O)CCC4(C)C3CCC21C (stereo not given),8%,1,i,0,-35%,-94*
OC(COc1ccc(Cl)cc1Cl)CN1CCc2ccccc2C1 (stereo not given),-17%,-11,i,-103*,-25%,-22
C#CCOCCOCCOCCNc1nc(N2CCN(C(=O)CCCCCCCCCCNC(=O)Cn3cc(C[C@@H](C)O)nn3)CC2)nc(N2CCN(C(=O)CCCCCCCCCCNC(=O)[C@H](CCCCN)n3cc(CCCC(=O)O)nn3)CC2)n1,-8%,-5,i,-25,15%,?
C=C1C(=O)[C@]23C[C@H]1CCC2[C@]1(C)CCC[C@@](C)(C(=O)O)C1C[C@@H]3O (stereo not given in full),3.5µM*,-13,7.1µM*,-89*,·,-121*
CC(=O)OCC(=O)[C@@]1(O)CC[C@@H]2[C@H]3CCC4=CC(=O)CC[C@]4(C)[C@]3(F)[C@@H](O)C[C@@]21C,·,·,i,·,·,·
CCc1nc2nc(C)cc(C)n2c1Nc1ccc(OC)cc1,-25%,19,i,109,·,44
O=C(COc1ccc(Cl)cc1)Nc1ccc(Cc2ccncc2)cc1,-25%,7,i,-25,0%,-71*
Cc1ccc(NC(=S)NC2CCN(Cc3ccccc3)CC2)cc1C,·,0,?,-52*,-17%,-20
